Measured values from PubChem BioAssay AID602143 (Vanderbilt Specialized Chemistry Center, 2011).
Activity calls are given as the source filed them. No stated cut-off is given here; in the data, active means remaining activity below about 50%; inactive means the rest.

target: Phospholipase D2 (Homo sapiens) (UniProt O14939); assay: cellular phospholipase D2 activity inhibition – cell-based, HEK293, single concentration (AID 602143); details: HEK293 cellular PLD2 activity, percent of control; stronger effect = lower value;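 further: tested at 200 nM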
Sequence (O14939 whole entry, looked up): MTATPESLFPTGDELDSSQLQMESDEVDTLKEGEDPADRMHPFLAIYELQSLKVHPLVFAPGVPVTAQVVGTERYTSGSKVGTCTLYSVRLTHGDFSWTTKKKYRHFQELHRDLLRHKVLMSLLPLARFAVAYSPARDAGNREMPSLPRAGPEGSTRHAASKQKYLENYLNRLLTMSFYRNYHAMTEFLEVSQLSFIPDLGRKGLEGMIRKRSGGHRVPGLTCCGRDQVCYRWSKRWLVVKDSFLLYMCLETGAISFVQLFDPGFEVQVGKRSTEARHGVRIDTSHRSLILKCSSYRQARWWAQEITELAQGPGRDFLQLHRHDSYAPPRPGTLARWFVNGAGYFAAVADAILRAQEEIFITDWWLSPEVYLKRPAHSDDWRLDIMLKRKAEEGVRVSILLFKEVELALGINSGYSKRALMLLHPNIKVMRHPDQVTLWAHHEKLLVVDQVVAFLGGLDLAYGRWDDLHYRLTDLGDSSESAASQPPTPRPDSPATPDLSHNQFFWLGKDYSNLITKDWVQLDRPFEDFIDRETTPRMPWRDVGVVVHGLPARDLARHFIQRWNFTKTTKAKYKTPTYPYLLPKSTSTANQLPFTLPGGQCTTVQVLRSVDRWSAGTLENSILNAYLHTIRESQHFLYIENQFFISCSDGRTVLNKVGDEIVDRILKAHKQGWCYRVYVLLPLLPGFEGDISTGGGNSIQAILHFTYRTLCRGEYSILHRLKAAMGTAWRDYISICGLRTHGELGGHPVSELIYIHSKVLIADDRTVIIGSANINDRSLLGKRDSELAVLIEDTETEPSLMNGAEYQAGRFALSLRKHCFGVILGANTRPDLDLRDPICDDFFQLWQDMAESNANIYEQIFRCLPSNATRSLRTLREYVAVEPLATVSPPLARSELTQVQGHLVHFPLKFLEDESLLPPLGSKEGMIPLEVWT
Sequence (O14939 whole entry, looked up): as above

Structure (SMILES)	remaining activity
C[C@@H](CN1CCC(c2nc3ccc(F)cc3[nH]2)CC1)NC(=O)[C@H]1CC1c1ccccc1 (stereo partly drawn)	92.5% (inactive)
C[C@@H](CN1CCC(n2c(=O)[nH]c3ccccc32)CC1)NC(=O)C1C[C@H]1c1ccccc1 (stereo partly drawn)	105% (inactive)
CN1CCC2(CCN(CCNC(=O)c3ccc4ccccc4c3)CC2)C1=O	129% (inactive)
